{"source": "PubChem BioAssay AID977606", "about": "(Broad Institute, 2014)", "note": "Hit rate of the full screen: of about 1,500 compounds, about 430 (29%) were called active. How the calls were made is not given here. The list is a sample of the results. Measured potencies and affinities stand elsewhere.", "data": [{"assay": "glucose-independent GLuc insulin release activation – cell-based, INS-1E, Gaussia luciferase, luminescence, cherry-pick, counter-screen for glucose-dependent insulin secretion activators, dose response (AID 977606)", "conditions": "INS-1E Gaussia luciferase insulin secretion, no glucose, 100% = twice neutral-control luminescence; series mostly up to 35 µM", "values": [{"smiles": "CC(C)c1ccc(NC2CCCN(C(=O)c3cccnc3)C2)cc1", "note": "(configuration not stated)", "outcome": "inactive"}, {"smiles": "COc1ccc(CCn2ccc(O)c(Cc3c(F)cccc3Cl)c2=O)cc1OC", "outcome": "inactive"}, {"smiles": "CCN(C[C@H]1N[C@@](CC)(C(=O)OC)[C@H]2C(=O)N(C)C(=O)[C@@H]12)S(=O)(=O)c1ccc(OC)cc1", "outcome": "inactive"}, {"smiles": "COc1ccc(CCC(=O)NC2CCC(C)CC2)cc1", "note": "(configuration not stated)", "outcome": "inactive"}, {"smiles": "COC(=O)C1=C(C)NC(=S)NC1c1ccc(OC)cc1", "note": "(configuration not stated)", "outcome": "inactive"}, {"smiles": "CNc1nc(Nc2ccccc2)nc(OCC(F)(F)F)n1", "outcome": "inactive"}, {"smiles": "CCCCN(Cc1nc2ccccc2c(=O)[nH]1)C(=O)c1nn(C)c(=O)c2ccccc12", "outcome": "inactive"}, {"smiles": "c1cn2cc(-c3ccc(CN4CCOCC4)cc3)ccc2n1", "outcome": "inactive"}, {"smiles": "CC(C)CN(C(=O)C1CCCCC1)C1CCS(=O)(=O)C1", "note": "(configuration not stated)", "outcome": "inactive"}, {"smiles": "Cc1ccc(CN(C(=O)c2cccs2)C2CCS(=O)(=O)C2)cc1", "note": "(configuration not stated)", "outcome": "inactive"}, {"smiles": "Cc1c(Cc2ccccc2)sc(NC(=O)C(C)(C)C)c1C(N)=O", "outcome": "inactive"}, {"smiles": "Cc1c(Cc2ccccc2)sc(NC(=O)c2ccco2)c1C(N)=O", "outcome": "inactive"}, {"smiles": "COC(=O)c1cc(S(=O)(=O)NCC2CCN(Cc3cc(C)ccc3C)CC2)c[nH]1", "outcome": "inactive"}, {"smiles": "Cc1ccc(C)c(OCC(=O)NCC(C)(C)N2CCOCC2)c1", "outcome": "inactive"}, {"smiles": "Cc1ccc(C)c(OCC(=O)Nc2cc(NC(=O)COc3cc(C)ccc3C)cc(C(=O)O)c2)c1", "outcome": "inactive"}, {"smiles": "O=C1CC(=O)Nc2cc(S(=O)(=O)NCc3cccs3)ccc2N1", "outcome": "inactive"}, {"smiles": "O=C1CSC(c2cccc(O)c2)N1Cc1ccccc1", "note": "(configuration not stated)", "outcome": "inactive"}, {"smiles": "CC(C)Cc1nc2oc3c(NCc4cccnc4)ncnc3c2c2c1CCC2", "outcome": "inactive"}, {"smiles": "CCOC(=O)C1CCCN(C(=O)c2ccccc2OC(F)(F)F)CC1", "note": "(configuration not stated)", "outcome": "inactive"}, {"smiles": "CN(C)N1C(N)=C(C#N)C(c2ccc(F)cc2)C2=C1CCCC2=O", "note": "(configuration not stated)", "outcome": "inactive"}, {"smiles": "O=C(O)c1ccc(-n2nc(-c3ccccc3)c3ccccc3c2=O)cc1", "outcome": "inactive"}, {"smiles": "O=c1c2ccccc2c(-c2ccccc2)nn1-c1ccccn1", "outcome": "inactive"}, {"smiles": "Cc1ccccc1SC1CCN(C(=O)C2CCC(=O)N(C3CC3)C2)CC1", "note": "(configuration not stated)", "outcome": "inactive"}, {"smiles": "COc1ccc(CCNC(=O)C(=O)c2c(C)n(C)c3ccccc23)cc1OC", "outcome": "inactive"}, {"smiles": "CCc1nc(N)nc(N)c1-c1ccc(Cl)c(N=[N+]=[N-])c1", "outcome": "inactive"}, {"smiles": "COc1ccc(C(C)=O)cc1CSCc1cc(C(C)=O)ccc1OC", "outcome": "inactive"}, {"smiles": "CN(C)CCCN(C(=O)CCOc1ccccc1)c1nc2c(F)cccc2s1", "outcome": "inactive"}, {"smiles": "COc1ccc(CCNC(=O)CCn2c(=O)c3cccn3c3cccnc32)cc1OC", "outcome": "inactive"}, {"smiles": "COc1ccc(C2=NN(C(=O)c3ccco3)C(c3cccs3)C2)cc1OC", "note": "(configuration not stated)", "outcome": "inactive"}, {"smiles": "CC(=O)N1CCN(c2nnc(-c3ccccc3)c3ccccc23)CC1", "outcome": "inactive"}, {"smiles": "COc1ccc(-c2cnnn2-c2ccc(N)cc2)cc1OC", "outcome": "inactive"}, {"smiles": "CCOC(=O)c1nc2nc(-c3cccs3)cc(C(F)(F)F)n2n1", "outcome": "inactive"}, {"smiles": "CCOC(=O)c1cc(-c2ccncc2)nc2c1c(C)nn2-c1ccccn1", "outcome": "inactive"}, {"smiles": "CCN(CC)C(=O)C1(P(=O)(c2ccccc2)c2ccccc2)CCC1", "outcome": "inactive"}, {"smiles": "CCCNC(=O)C1(C)CCCN(Cc2cccn2C)C1", "note": "(configuration not stated)", "outcome": "inactive"}, {"smiles": "CC(C)(C)c1ccc(S(=O)(=O)N2CC(C(=O)O)Oc3ccc(Cl)cc32)cc1", "note": "(configuration not stated)", "outcome": "inactive"}, {"smiles": "N#CCCCc1cc2ccccc2cn1", "outcome": "inactive"}, {"smiles": "Cc1cc(Br)c2c(c1)C1(OCCO1)C(=O)N2", "outcome": "inactive"}, {"smiles": "CCCc1c(C)c2ccc(OCC(C)=O)cc2oc1=O", "outcome": "inactive"}, {"smiles": "CNc1nc(-c2ccccc2)cc(-c2ccccc2)n1", "outcome": "inactive"}, {"smiles": "CCS(=O)(=O)c1nc(S(=O)(=O)c2ccc(C)cc2)c(N2CCC(O)CC2)s1", "outcome": "inactive"}, {"smiles": "O=C(Nc1cccc(Cl)c1)c1cnn2cccnc12", "outcome": "inactive"}, {"smiles": "O=C(Cn1cnc2sc(-c3ccccc3)cc2c1=O)NCCc1ccccc1", "outcome": "inactive"}, {"smiles": "COc1ccc(/C=N/NC(=O)Cn2cnc3ccccc3c2=O)cc1OC", "outcome": "inactive"}, {"smiles": "COc1ccc(C(C)=O)cc1Cn1cnc2c(cnn2C)c1=O", "outcome": "inactive"}, {"smiles": "CCc1nc2ccc(C(=O)NCCCN(C)C)cn2c1N(C)Cc1ccc(OC)cc1", "outcome": "inactive"}, {"smiles": "COc1ccc(C2=NN(C(=O)c3ccco3)C(c3ccco3)C2)cc1OC", "note": "(configuration not stated)", "outcome": "inactive"}, {"smiles": "O=C(CCn1ccc2cc(S(=O)(=O)N3CCCC3)ccc21)NCc1cccc(F)c1", "outcome": "inactive"}, {"smiles": "c1ccc(CNc2nc(Oc3ccncc3)c3sccc3n2)cc1", "outcome": "inactive"}, {"smiles": "Cc1cc(Cl)ccc1-c1nc(NCc2ccccc2)nc2ccsc12", "outcome": "inactive"}, {"smiles": "COc1ccc(C2C3CCCCC3(O)CCN2C(=O)c2cccs2)cc1", "note": "(configuration not stated)", "outcome": "inactive"}, {"smiles": "CCn1c(SCc2cc(=O)[nH]c3ccccc23)nc2c1c(=O)n(C)c(=O)n2C", "outcome": "inactive"}, {"smiles": "C=CCN(Cc1ccc(OC)c(OC)c1)C(=O)N1CCOCC1", "outcome": "inactive"}, {"smiles": "S=C(NCc1ccccc1)Nc1ccc2cn[nH]c2c1", "outcome": "inactive"}, {"smiles": "CCC(=O)Nc1nnc(Sc2ccc(N(C)C)cc2)s1", "outcome": "inactive"}, {"smiles": "CCSc1nnc(NC(=O)c2csc(C)c2)s1", "outcome": "inactive"}, {"smiles": "CCOc1ccc(CCNC(=O)CCC(=O)c2cccs2)cc1OCC", "outcome": "inactive"}, {"smiles": "COCCn1c(=O)[nH]c2cc(C(=O)Nc3cc(OC)c(OC)c(OC)c3)ccc2c1=O", "outcome": "inactive"}, {"smiles": "CCOC(=O)Cc1csc(NC(=O)c2ccc(OC)c(OC)c2)n1", "outcome": "inactive"}, {"smiles": "COCCNC(=O)CCCn1c(=O)c2ccccc2n(Cc2ccccc2C#N)c1=O", "outcome": "inactive"}, {"smiles": "COc1ccc(CCNS(=O)(=O)c2ccc(Cl)s2)cc1OC", "outcome": "inactive"}, {"smiles": "O=C(c1cc(-c2ccc(F)cc2)nc2ccccc12)N1CCN(C2CCS(=O)(=O)C2)CC1", "note": "(configuration not stated)", "outcome": "inactive"}, {"smiles": "O=C(Nc1ccc(C(=O)N2CCCC2)cc1)c1cccc(C(F)(F)F)c1", "outcome": "inactive"}, {"smiles": "CCOc1ccc(CCNC(=O)COc2cc(=O)n(C)c3ccccc23)cc1OCC", "outcome": "inactive"}, {"smiles": "O=S1(=O)c2ccccc2OC(COCc2ccccc2)CN1C1CC1", "note": "(configuration not stated)", "outcome": "inactive"}, {"smiles": "CC(C)Oc1cccc(C(=O)C2CCCN(C(=O)CCc3cnn(C)c3)C2)c1", "note": "(configuration not stated)", "outcome": "inactive"}, {"smiles": "COc1ccc(-c2nnc3sc(-c4cccs4)nn23)cc1OC", "outcome": "inactive"}, {"smiles": "c1csc(-c2nc(NCC3CCCO3)c3ccccc3n2)c1", "note": "(configuration not stated)", "outcome": "inactive"}, {"smiles": "Cc1cc(NC(=O)COC(=O)c2oc3c(Cl)cccc3c2C)no1", "outcome": "inactive"}, {"smiles": "COc1cc(/C=N/Nc2cc(C)nc(NS(=O)(=O)c3ccc(C)cc3)n2)ccc1O", "outcome": "inactive"}, {"smiles": "CCOc1ccccc1CNS(=O)(=O)c1cnc[nH]1", "outcome": "inactive"}, {"smiles": "CCOc1nc(NC(=O)NS(=O)(=O)Oc2ccccc2Cl)nc(-c2ccccc2)n1", "outcome": "inactive"}]}]}
